# In article PMC4336329 (PLoS ONE, 2015):
# Among all 310,000 compounds or so, about 2,200 (0.71%) showed an effect of 50% or more. The effect is printed as a negative number. The entries come from a sample that favours strong results as a whole.
# Molecular target: human ether-à-go-go-related gene (hERG) potassium channel (human, UniProt Q12809)
# Assay: primary screen, population patch clamp on CHO cells stably expressing hERG; higher = less effect of the substance
# Method: Briefly, Chinese hamster ovary (CHO) cells stably expressing the hERG channel were dislodged from tissue culture flasks and dispensed into PPC plates. […] During the recording, background leak currents were estimated by a 100 ms step to -80 mV from an initial holding potential of -70 mV and subtracted from the subsequent current measurement. The campaign was conducted in two phases using slight differences in recording protocol. In the first phase, the initial voltage pulse used a 100 ms step to -30 mV from a holding potential of -70 mV, a 2 s conditioning step to +25 mV, and a 2 s test step to -30 mV. During the second phase of the screen, the potential during the conditioning step was raised to +45 mV. In both phases of the campaign, a secondary voltage pulse was applied using the same parameters as the second phase initial pulse. The initial and secondary pulses were applied in the absence of compound, and upon application of 1 μM and 10 μM test concentrations. Small molecule effects on hERG current density were quantified by […].
# Sequence of human ether-à-go-go-related gene (hERG) potassium channel (Q12809 whole entry, looked up): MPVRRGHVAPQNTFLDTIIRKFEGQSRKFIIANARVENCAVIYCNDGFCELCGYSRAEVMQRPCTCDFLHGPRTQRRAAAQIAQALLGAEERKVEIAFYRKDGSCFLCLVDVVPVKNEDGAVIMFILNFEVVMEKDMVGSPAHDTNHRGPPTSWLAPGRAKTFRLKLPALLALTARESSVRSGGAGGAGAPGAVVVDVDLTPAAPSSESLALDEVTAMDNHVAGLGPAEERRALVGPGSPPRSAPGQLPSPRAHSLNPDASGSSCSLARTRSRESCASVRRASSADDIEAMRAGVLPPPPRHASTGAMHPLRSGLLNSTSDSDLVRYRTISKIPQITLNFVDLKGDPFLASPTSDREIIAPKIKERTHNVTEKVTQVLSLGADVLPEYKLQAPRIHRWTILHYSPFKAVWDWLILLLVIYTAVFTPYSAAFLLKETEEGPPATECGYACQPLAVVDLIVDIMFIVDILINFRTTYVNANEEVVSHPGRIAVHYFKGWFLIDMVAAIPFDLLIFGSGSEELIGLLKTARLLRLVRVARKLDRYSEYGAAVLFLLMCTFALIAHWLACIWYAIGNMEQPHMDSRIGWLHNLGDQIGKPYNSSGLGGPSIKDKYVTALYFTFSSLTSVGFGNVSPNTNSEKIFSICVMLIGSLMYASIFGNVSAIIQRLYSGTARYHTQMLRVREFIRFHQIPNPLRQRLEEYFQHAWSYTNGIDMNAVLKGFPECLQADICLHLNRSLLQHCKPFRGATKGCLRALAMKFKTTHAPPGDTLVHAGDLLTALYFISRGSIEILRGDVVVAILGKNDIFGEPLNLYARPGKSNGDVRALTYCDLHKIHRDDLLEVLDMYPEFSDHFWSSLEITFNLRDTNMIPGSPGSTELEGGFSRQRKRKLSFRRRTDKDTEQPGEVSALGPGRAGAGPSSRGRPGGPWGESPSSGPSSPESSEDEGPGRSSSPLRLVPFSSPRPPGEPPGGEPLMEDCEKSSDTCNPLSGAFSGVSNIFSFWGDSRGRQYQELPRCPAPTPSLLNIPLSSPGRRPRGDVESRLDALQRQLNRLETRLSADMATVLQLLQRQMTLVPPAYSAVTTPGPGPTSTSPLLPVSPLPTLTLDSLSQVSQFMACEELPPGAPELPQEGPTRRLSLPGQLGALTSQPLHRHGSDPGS
row,Compound,"hERG current change (%, negative = inhibition) at 1uM"
1,O=C(NC1CCN(CC(=O)N(c2ccccc2)c2ccccc2)CC1)c1ccc([N+](=O)[O-])cc1,-78.6%
2,O=C(Nc1ccc(F)c(Cl)c1)Nn1cnnc1,0.762%
3,C/C=C(\C)C(=O)OC1c2c(ccc3ccc(=O)oc23)OC(C)(C)C1OC(C)=O (stereo not shown),-54.7%
4,c1ccc(Cn2c3ccccc3c3nnc(SCCN4CCCCC4)nc32)cc1,-6.31%
5,CC(N=C1NS(=O)(=O)c2ccccc21)C(=O)OCC(=O)N(C)C1CCS(=O)(=O)C1 (stereo not shown),-1.85%
6,CCOC(=O)CN1CCC(c2cc(-c3ccc(Cl)cc3)n[nH]2)CC1,22.3%
7,Cl.O=[N+]([O-])c1ccc2ncnc(N3CCN(Cc4ccc5c(c4)OCO5)CC3)c2c1,11.4%
8,CCOC(=O)c1c2ccc(OCC(=O)NN)cc2n2ccccc12,13.3%
9,CC(C)=CCOc1ccc2c(C)c(CC(=O)N3C[C@H]4C[C@@H](C3)c3cccc(=O)n3C4)c(=O)oc2c1C,-18.5%
10,CN(CCc1ccccn1)Cc1ccc(Cl)cc1Cl,-54.1%
11,CCN(CC)CCCN(C(=O)Cn1nnc(-c2ccc(OC)c(OC)c2)n1)C(C(=O)NC(C)(C)C)c1ccc(F)cc1 (stereo not shown),-25.2%
12,CCOC(=O)c1ccc(NC(=S)N(CCCN2CCCCC2)Cc2ccco2)cc1,-71.3%
13,Cc1cccn2c(=O)nc(SCC(=O)N3CCC(C)CC3)nc12,2.05%
14,CCN(CC)S(=O)(=O)c1ccc(C2CNC(=O)C2)cc1 (stereo not shown),-53.8%
15,CCOC(=O)C1(CCCc2ccccc2)CCN(Cc2nccn2CC)CC1,-45.8%
16,CN(C)S(=O)(=O)N1CCN(c2ccc(Cl)cc2)CC1,5.65%
17,CC1CCN(CCc2nc3cc(NS(=O)(=O)c4ccccc4)ccc3n2C)CC1,-53.3%
18,COc1ccc2[nH]cc(C(O)CN3CCC(C(N)=O)CC3)c2c1 (stereo not shown),11.1%
19,CCCN1C2CCCC1CC(NC(=S)Nc1cccc(C)c1)C2 (stereo not shown),-12.7%
20,Cc1cc(NC(=O)CCN2CCN(Cc3ccccc3)CC2)ccc1Br.Cl,7.35%
21,COc1ccc(Nc2nc3ccccc3n2C)cc1,13.1%
22,CCc1ccc(CN2CCC(N3CCC(C(=O)N4CCCC4)CC3)CC2)o1,-28.3%

row,Compound,"hERG current change (%, negative = inhibition) at 1uM"
1,CCOC(=O)N1CCN(Cc2nc(N)nc(Nc3ccc(OCC)cc3)n2)CC1,-56%
2,COc1ccc(S(=O)(=O)NCC2CCCN(C(=O)c3cccnc3C)C2)cc1 (stereo not shown),14%
3,O=C1c2ccccc2C(O)(c2ccccc2)N1C1CC1 (stereo not shown),-8.45%
4,CCOC(=O)C1(CCCc2ccccc2)CCN(Cc2ccn[nH]2)CC1,-27.8%
5,Cn1c(CN2CCCCC2)nc2cc([N+](=O)[O-])ccc21,-2.57%
6,Cc1ccc(C2=NN(CC(=O)NCCN(CC(C)C)CC(C)C)C(=O)CC2)cc1,-3.88%
7,CCc1ccc(NC(=O)CSCCN2C(=O)c3ccccc3C2=O)cc1,-8.99%
8,CCOC(=O)Cn1c2c(c(=N)c3c1CCC3)CCC2.Cl,10.2%
9,COc1ccccc1/C=C/CN1CCC(Oc2ccc(C(=O)N3CCCC3)cc2)CC1,10.1%
10,CN(Cc1ccc(F)cc1)C(=O)c1ccc(NC(=O)CC2SC(N3CCCC3)=NC2=O)cc1 (stereo not shown),8.82%
11,CC(C)(C)C(=O)N1CCN(c2ccnc3cc(Cl)ccc23)CC1,-55.8%
12,CCOc1ccc2nc(N3CCCC(C(=O)NCCCN4CCCCC4)C3)sc2c1 (stereo not shown),-11.7%
13,CCOC(=O)N1CCN(S(=O)(=O)c2ccc(C(=O)Nc3nnc(C)o3)cc2)CC1,7.3%
14,O=C(c1ccncc1)N1CCCC(N2CCN(c3ccc(F)cc3)CC2)C1 (stereo not shown),-19.9%
15,Cc1ccc(NC(=O)CCN2CCN(C)CC2)cc1.Cl,14.9%
16,CCOC(=O)c1c(CN(CC)CC)n(C)c2cc(Br)c(O)cc12.Cl,-45%
17,Cc1ccc(S(=O)(=O)N2CCOCC2)cc1C(=O)N1CCC(Cc2ccccc2)CC1,11.2%
18,O=[N+]([O-])c1cc([N+](=O)[O-])c2nonc2c1Nc1ccc(O)cc1,2.03%
19,CC1CCCCC1NC(=O)COC(=O)c1ccc(N(C)C)cc1 (stereo not shown),9.14%
20,CC(=O)NCCC(=O)Nc1sc2c(c1-c1nc3ccccc3[nH]1)CCCC2,7.25%
21,COC(=O)C1=C(c2ccc(F)cc2OCc2ccccc2)C[C@@H]2CC[C@H]1N2C(=O)NCc1ccc(Cl)cc1,14.6%
